# Screens from PubChem.
# This is a sample that favours compounds with a hit; in the whole collection about 18% have one here.
# VP16 counter – counter-screen for ROR gamma inhibitors: Gal4-VP16 reporter. Potency, µM (titrated, usually from 53.6 µM), for inactives: at the highest dose activity, negative = inhibition, actives largely listed as inhibitors. 310,000 compounds, 3.5% hits. Drosophila S2 Gal4-VP16 UAS-luciferase, luminescence, 20 h;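 note: Gal4-VP16 expression switched on by copper sulfate through the metallothionein promoter; potency is the fitted concentration of half-maximal effect; nearly all actives have a fitted effect of over 50% in size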
# TDP1 cell noCPT – qHTS for Inhibitors of human tyrosyl-DNA phosphodiesterase 1 (TDP1): qHTS in cells in absence of CPT; Potency, µM (titrated, usually from 46.2 µM), for the others: at the highest dose activity change, negative = growth inhibition, actives largely listed as inhibitors; DT40 Tdp1-/- hTDP1 cells, no CPT, ATP luminescence, 48 h; 420,000 compounds, 15% hits; AID 686978, 2013; note: potency is the fitted concentration of half-maximal effect; nearly all actives have a fitted effect of over 55% in size
#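 A cellular qHTS used chicken DT40 cells lacking endogenous Tdp1 but carrying stably transfected human TDP1. Compounds were applied without camptothecin, and cell growth kinetics were judged by ATP-dependent luminescence after ≥48 hr.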
# LDHA block – blocks human lactate dehydrogenase A; P00338; purified LDHA, NADH/diaphorase-resazurin fluorescence; hits give low values; activity change, % (values are at about 110 or 230 µM); 480,000 compounds, 0.15% hits; in the data active = activity change below about -30%; inconclusive = mostly about -25% to -30%;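 note: plate controls were DMSO wells for no effect and wells without enzyme for full effect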
#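 LDH5 2 nM; NADH 0.06 mM, pyruvate 0.2 mM; 200 mM Tris pH 7.4, EDTA, Tween-20; 5 min RT. Detection: diaphorase 0.133 mg/mL + resazurin 37 µM, fluorescence ex540/em590 at 0 and 20 min; normalized to enzyme-free and DMSO wells.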
# DT40 TDP1 CPT – DT40-hTDP1 cell growth loss with CPT; 420,000 compounds, 12% hits; AID 686979; Potency, µM (top dose mostly 46.2 µM), inactives show at the top dose activity change, negative = growth inhibition, most hits filed as inhibitors; chicken DT40 Tdp1-/-;hTDP1 cells + 20 nM CPT, ATP luminescence, 48 h; note: potency is the fitted concentration of half-maximal effect; nearly all actives have a fitted effect of over 55% in size
#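 Chicken DT40 Tdp1-/- cells complemented with human TDP1, 400 cells/well, exposed to compounds plus 20 nM camptothecin for at least 48 h at 37 C; viability read as ATP content by CellTiter-Glo luminescence.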
# RORgamma inh – ROR gamma (mouse) transcription inhibition | Drosophila S2 Gal4-RORgamma UAS-luciferase reporter, 20 h | AID 2551 | Potency, µM (top dose mostly 53.6 µM), for inactives: at the highest dose activity change, negative = inhibition, actives largely listed as inhibitors | 310,000 compounds, 5.4% hits | P51450; note: potency is the fitted concentration of half-maximal effect; nearly all actives have a fitted effect of over 60% in size
# Target sequence (P51450 whole entry, looked up, the tested form may be a part): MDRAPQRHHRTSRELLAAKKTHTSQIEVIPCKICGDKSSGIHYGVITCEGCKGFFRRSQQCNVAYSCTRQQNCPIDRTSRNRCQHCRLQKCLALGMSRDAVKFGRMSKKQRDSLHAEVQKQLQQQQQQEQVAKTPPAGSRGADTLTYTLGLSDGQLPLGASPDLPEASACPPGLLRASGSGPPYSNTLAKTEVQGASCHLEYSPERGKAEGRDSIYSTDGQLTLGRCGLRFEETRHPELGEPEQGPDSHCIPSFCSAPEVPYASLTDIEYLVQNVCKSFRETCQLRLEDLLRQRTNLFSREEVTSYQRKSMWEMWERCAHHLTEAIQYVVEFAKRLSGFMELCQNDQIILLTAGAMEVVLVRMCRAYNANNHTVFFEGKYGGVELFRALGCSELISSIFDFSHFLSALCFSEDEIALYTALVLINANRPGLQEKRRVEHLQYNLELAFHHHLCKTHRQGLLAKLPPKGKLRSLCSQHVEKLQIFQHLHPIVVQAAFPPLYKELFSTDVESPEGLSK
#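 Using a luciferase readout, inhibitors were identified by reduced reporter activity in Drosophila cells coexpressing a copper-inducible Gal4–ROR gamma fusion and UAS-driven Photinus luciferase, incubated 20 hr after 700 uM copper sulfate.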
# IL-1B inflam inh – inflammasome signaling inhibition, IL-1 beta readout | 360,000 compounds, 4.7% hits | THP-1 LPS/ATP IL-1B secretion, AlphaLISA, 16 h; hits give low values | activity change, % at 57.5 µM; in the data active = activity change below about -50%; inconclusive = mostly about -30% to -49%
#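 THP-1 cells pretreated 1 hr with compounds (up to 57.5 uM final), then stimulated with LPS (250 ng/mL final) plus ATP (1.25 mM final); secreted IL-1B measured by AlphaLISA after 16 hr, decreased signal indicating inhibition.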
# An asterisk follows results filed as active; u = inconclusive; x = no result shown; [ ] = dose if it differs, or a comment. Unless noted, calls come from the whole dose curve; as a rule, active = well fitted curve in the direction sought with a large enough effect; inconclusive = small, poorly fitted or top-dose-only effect, or another doubt; inactive = no such curve, though single readings can be large; an effect the other way counts as inactive or inconclusive. Unless noted, % is set by controls: 0 for no effect and ±100 for the full control effect.
SMILES,VP16 counter,TDP1 cell noCPT,LDHA block,DT40 TDP1 CPT,RORgamma inh,IL-1B inflam inh
COc1cccc(N=NC2C(=O)N(C(N)=S)N=C2C)c1 (stereo not drawn),x,-27.0%,9.1,9.1%,x,x
O=C(Cn1cc(Br)c(=O)[nH]c1=O)N1CCC(C(=O)N2CCCCC2)CC1,x,x,-3.9,x,x,x
CN(C(=O)c1ccc(C(=O)N(C)c2ccccc2)cc1)c1ccccc1,x,x,-0.8,x,x,x
COc1ccc(N2CCN(CCCNC(=O)C3COc4ccc(OC)cc4C3)CC2)cc1 (stereo not drawn),x,20.6µM*,-2.9,14.6µM*,x,x
O=[N+]([O-])c1ccc(N2CCN(C(=S)Nc3ccc(F)cc3F)CC2)cc1,u,8.2µM*,-5.1,6.51µM*,12.6µM*,-8.4
COC(=O)[C@]12CCCCC=C1N(CCC1=CCCCC1)C(=O)[C@H](CC(=O)NCCCCc1ccccc1)C2,x,18.4µM*,1.0,u,x,u
CN(CCC#N)C(=S)Nc1ccc(Oc2ccccc2)cc1,19.2%,u,-7.3,u,36.1%,24.7
CCC(=O)c1ccc(OCC(O)CN2CCN(C(c3ccccc3)c3ccccc3)CC2)cc1 (stereo not drawn),2.3%,u,-5.0,u,-1.6%,u
CC(C)CCNC(=O)c1cc(=O)[nH]c2ccc(S(=O)(=O)Nc3ccc(F)cc3)cc12,x,x,-0.8,x,x,x
COc1cccc(/C=C(\C#N)c2nc3ccccc3[nH]2)c1O,x,x,-4.4,x,x,x
NC(c1csc(Nc2ccccn2)n1)C1CCCCC1 (stereo not drawn),x,16.4µM*,-4.0,14.6µM*,x,-68.1*
CCCOc1ccc(C(=O)NNC(=S)NC(C)=O)cc1,7.7%,3.26µM*,-5.9,2.59µM*,1.8%,63.2
CCCCCCCN1CCN=C1N(C)C,x,16.4µM*,0.5,u,x,-2.5
COc1ccc(NC(=O)COC(=O)c2cc(=O)c3ccccc3o2)c(OC)c1,x,x,8.4,x,x,x
COc1ccc(NC(=O)CSc2nnc3n2CCCCC3)cc1OC,x,0.206µM*,0.5,1.9%,x,u
CN(C)C1=NCCN1CCC1CCCCC1,x,u,-3.0,11.6µM*,x,-2.5
CN1C(=O)/C(=N\OC(=O)c2ccccc2Cl)c2ccccc21,-0.9%,23.1µM*,-4.8,23.1µM*,1.7%,-23.2
Cc1onc(-c2ccccc2)c1C(=O)N1CCC(C)CC1,-2.0%,-11.3%,-0.4,-6.6%,-28.5%,14.5
CCO[C@H]1OC(C(=O)N2CCN(Cc3ccc4c(c3)OCO4)CC2)=C[C@@H](c2ccc(C(F)(F)F)cc2)[C@@H]1CCCO,-12.9%,23.1µM*,-1.8,18.4µM*,-33.9%,-76.7*
COc1ccccc1NC(=O)Cc1c(C(=O)O)[nH]c2ccc(Cl)cc12,x,-4.2%,-9.1,31.5%,x,x
CCc1ccc(CNC(=O)c2cc(SC)ccc2C)s1,x,x,2.3,x,x,x
CCC1Sc2ccc(S(=O)(=O)Nc3cc(OC)cc(OC)c3)cc2NC1=O (stereo not drawn),-13.9%,u,0.8,16.4µM*,43.8%,33.3
Cc1ccccc1OCC(=O)Nc1nonc1-c1ccccc1,x,x,9.0,x,x,x
CCOC(=O)c1sc(N/N=C/c2ccc(N(C)C)cc2)nc1C,11.2µM*,-2.7%,0.0,-21.4%,u,0.6
COc1ccc(CC(=O)Nc2nonc2-c2ccc(OC(C)C)cc2)cc1,x,x,4.1,x,x,x
SMILES,VP16 counter,TDP1 cell noCPT,LDHA block,DT40 TDP1 CPT,RORgamma inh,IL-1B inflam inh
CCC(c1nnnn1-c1c(C)cccc1C)N1CCN(C/C=C/c2ccccc2)CC1 (stereo not drawn),x,7.31µM*,-9.7,6.51µM*,x,-20.5
CCOc1ccc(/C=N/NC(=O)c2ccc(Cn3cc([N+](=O)[O-])cn3)o2)cc1,25.3%,-22.7%,-3.1,-19.7%,4.4%,-4.2
CCOc1ccc(-c2cc(-c3nc(-c4cc(OC)c(OC)c(OC)c4)no3)[nH]n2)cc1Cl,x,3.26µM*,-2.4,5.8µM*,x,x
COc1cc2c(NC3CCN(C)CC3)nc(N3CCCN(C)CC3)nc2cc1O,x,-20.4%,10.0,12.6%,x,x
O=C(c1[nH]c(C(F)(F)F)nc1-c1ccccc1)N1CCN(c2ccccc2)CC1,x,4.11µM*,-2.4,4.61µM*,x,26.5
COc1cccc(NC(=O)CN(C2=NC3CS(=O)(=O)CC3S2)c2cccc(C)c2)c1 (stereo not drawn),-3.2%,u,-3.1,7.8%,41.9%,-65.4*
Cc1ccc(-c2nn3c(C)nnc3s2)cc1NC(=O)CSc1ccc(Cl)cc1,u,18.4µM*,5.7,u,0.0%,22.9
CCc1cc(=O)oc2c(CNCc3c(F)cccc3Cl)c(O)ccc12,1.7%,-1.9%,-7.3,18.4µM*,-16.0%,9.6
CCOc1ccc(NS(=O)(=O)c2ccc3c4c(cccc24)C(=O)N3)cc1,x,u,-4.8,16.4µM*,x,x
NNC(=O)CSc1nc(-c2ccccc2)cn1-c1ccccc1,17.6%,1.0%,-1.6,0.5%,5.62µM*,-16.8
Cc1sc(NC(=O)c2cccs2)c(C#N)c1C,x,x,6.7,x,x,x
COc1ccc(S(=O)(=O)N(C)C)cc1NCC(=O)Nc1ccc(F)cc1F,-14.6%,u,-2.6,-2.9%,29.9%,10.1
O=C(NCc1cc2ccccc2[nH]1)c1ccccc1F,3.3%,-5.0%,-2.1,-19.1%,-3.0%[1.91 µM],-63.7*
Cc1cccc(C(=O)N2CCC(=O)N(C(COCc3ccc(Cl)cc3)Cc3ccccc3)CC2)c1 (stereo not drawn),-4.0%,20.6µM*,1.1,20.6µM*,20.2%,-27.6
CC(=O)c1cccc(NC(=O)CSc2nc(=O)n(Cc3ccccn3)c3c2CCC3)c1,x,u,3.7,-29.1%,x,u
CC(/C=C/c1ccccc1)=N\NC(=O)c1ccc2c(c1)OCCO2,u,u,-4.8,u,12.6µM*,-11.2
O=C(NCCCN1CCN(Cc2ccccc2)CC1)c1nnc(Cc2c(F)cccc2Cl)o1,-1.5%,-29.5%,-5.8,-11.1%,27.6%,2.8
Nc1c(-c2cccs2)cnc2c(-c3ccc(F)cc3)cnn12,-20.0%,u,-4.0,u,u,-28.6
COC(=O)c1ccc(OCC2c3cc(OC)c(OC)cc3CCN2C(=O)c2ccccc2F)cc1 (stereo not drawn),x,18.4µM*,-3.3,u,x,x
CC(=O)c1cc(Br)ccc1OCC(=O)N1CCN(C(=O)c2cccs2)CC1,x,x,-1.9,x,x,x
CN(CC(=O)Nc1ccc(Cl)c(C(F)(F)F)c1)C(=O)CCN1C(=O)C2CCCCC2C1=O (stereo not drawn),x,23.1µM*,-2.7,23.1µM*,x,0.6
CCc1ccc(C2CC(c3cccc(Cl)c3)n3nc(N)nc3N2)cc1 (stereo not drawn),u,14.6µM*,-2.0,14.6µM*,-34.3%,x
Cc1ccc(C2CC2C(=O)N(Cc2ccncc2)C2CC2)s1 (stereo not drawn),x,x,4.3,x,x,x
